Measured values: paper PMC8384837, “Expanding the binding specificity for RNA recognition by a PUF domain”
Where a chain is given by its changes, count along the chain named.

Legend:
Experiment in all cases: yeast three-hybrid, YBZ-1, SC-Leu-His + 0.5 mM 3-AT, 4 days
Settings in all cases: tags: N-Gal4 AD-HA kept; label: inside an RPR1-promoter hybrid RNA with tandem MS2 sites; ssRNA
PUM1 PUF domain R8-RFQ = PUM1 PUF domain R8-RFQ (Homo sapiens, UniProt Q14671 828-1176, N1122R;Y1123F)
Procedure, shortened: (§1)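 The interaction score is the logarithmic change in variant frequency from input to selection. It uses log2, with a pseudocount of 1 for absent variants, and frequencies came from PCR-amplified, Illumina-sequenced repeat regions. The libraries were Pumilio-1 PUF domains randomized at the three base-contacting residues per repeat, co-expressed with matching RNA elements in strain YBZ-1 (LexA–MS2 coat fusion, HIS3 reporter). Plating lasted four days on SC-Leu (input) or SC-Leu-His + 0.5 mM 3-AT (selection).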

PUM1 PUF domain R3-DYA = PUM1 PUF domain R3-DYA (Homo sapiens, UniProt Q14671 828-1176, C935D;R936Y;Q939A)
Procedure, shortened: as §1

PUM1 PUF domain R4-PYV = PUM1 PUF domain R4-PYV (Homo sapiens, UniProt Q14671 828-1176, N971P;H972Y;Q975V)
Procedure, shortened: as §1

PUM1 PUF domain R4-EHF = PUM1 PUF domain R4-EHF (Homo sapiens, UniProt Q14671 828-1176, N971E;Q975F)
Procedure, shortened: as §1

PUM1 PUF domain R4-PFC = PUM1 PUF domain R4-PFC (Homo sapiens, UniProt Q14671 828-1176, N971P;H972F;Q975C)
Procedure, shortened: as §1

PUM1 PUF domain R4-NRG = PUM1 PUF domain R4-NRG (Homo sapiens, UniProt Q14671 828-1176, H972R;Q975G)
Procedure, shortened: as §1

PUM1 PUF domain R5-KDR = PUM1 PUF domain R5-KDR (Homo sapiens, UniProt Q14671 828-1176, C1007K;R1008D;Q1011R)
Procedure, shortened: as §1

PUM1 PUF domain R5-KRL = PUM1 PUF domain R5-KRL (Homo sapiens, UniProt Q14671 828-1176, C1007K;Q1011L)
Procedure, shortened: as §1

PUM1 PUF domain R5-RMD = PUM1 PUF domain R5-RMD (Homo sapiens, UniProt Q14671 828-1176, C1007R;R1008M;Q1011D)
Procedure, shortened: as §1

PUM1 PUF domain R5-KSG = PUM1 PUF domain R5-KSG (Homo sapiens, UniProt Q14671 828-1176, C1007K;R1008S;Q1011G)
Procedure, shortened: as §1

PUM1 PUF domain R5-RRY = PUM1 PUF domain R5-RRY (Homo sapiens, UniProt Q14671 828-1176, C1007R;Q1011Y)
Procedure, shortened: as §1

PUM1 PUF domain R6-DFQ = target: T1, PUM1 PUF domain R6-DFQ (Homo sapiens, UniProt Q14671 828-1176, N1043D;Y1044F)
T1 sequence: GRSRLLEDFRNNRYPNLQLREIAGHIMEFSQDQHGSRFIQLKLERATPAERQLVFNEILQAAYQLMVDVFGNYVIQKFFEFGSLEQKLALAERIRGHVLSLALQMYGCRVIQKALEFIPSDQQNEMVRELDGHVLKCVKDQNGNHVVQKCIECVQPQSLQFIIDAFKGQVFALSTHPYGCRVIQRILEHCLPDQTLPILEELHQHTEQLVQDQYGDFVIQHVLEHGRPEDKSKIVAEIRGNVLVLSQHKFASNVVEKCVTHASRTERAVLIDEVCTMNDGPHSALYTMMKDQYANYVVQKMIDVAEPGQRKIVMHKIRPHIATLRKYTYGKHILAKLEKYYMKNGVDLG
Procedure, shortened: as §1

PUM1 PUF domain R6-QHR = target: T2, PUM1 PUF domain R6-QHR (Homo sapiens, UniProt Q14671 828-1176, N1043Q;Y1044H;Q1047R)
T2 sequence: T1 sequence with D216Q, F217H, Q220R
Procedure, shortened: as §1

PUM1 PUF domain R6-FWK = target: T3, PUM1 PUF domain R6-FWK (Homo sapiens, UniProt Q14671 828-1176, N1043F;Y1044W;Q1047K)
T3 sequence: T1 sequence with D216F, F217W, Q220K
Procedure, shortened: as §1

PUM1 PUF domain R6-QWR = target: T4, PUM1 PUF domain R6-QWR (Homo sapiens, UniProt Q14671 828-1176, N1043Q;Y1044W;Q1047R)
T4 sequence: T1 sequence with D216Q, F217W, Q220R
Procedure, shortened: as §1

PUM1 PUF domain R8-KRS = PUM1 PUF domain R8-KRS (Homo sapiens, UniProt Q14671 828-1176, N1122K;Y1123R;Q1126S)
Procedure, shortened: as §1

PUM1 PUF domain R2-PYE = PUM1 PUF domain R2-PYE (Homo sapiens, UniProt Q14671 828-1176, N899P;Q903E)
Procedure, shortened: as §1

PUM1 PUF domain R6-VYC = target: T5, PUM1 PUF domain R6-VYC (Homo sapiens, UniProt Q14671 828-1176, N1043V;Q1047C)
T5 sequence: T1 sequence with D216V, F217Y, Q220C
Procedure, shortened: as §1

PUM1 PUF domain R7-RRE = PUM1 PUF domain R7-RRE (Homo sapiens, UniProt Q14671 828-1176, S1079R;N1080R)
Procedure, shortened: as §1

PUM1 PUF domain R7-RWP = PUM1 PUF domain R7-RWP (Homo sapiens, UniProt Q14671 828-1176, S1079R;N1080W;E1083P)
Procedure, shortened: as §1

## GGCUAGAACUAGUGGAUCCCCCGGCGCCCGGCGGCUCGAGCCCGGGUAAGGGUAAAUAGUCUGCAUGCCGCCGGGCGCCAUGCCUGCAGGUCGACUCUAGAAAACAUG
PUM1 PUF domain R8-RFQ
  binding signal: 2.44 log2 enrichment (interaction score)

## GGCUAGAACUAGUGGAUCCCCCGGCGCCCGGCGGCUCGAGCCCGGGUAAGUGUAAGUAGUCUGCAUGCCGCCGGGCGCCAUGCCUGCAGGUCGACUCUAGAAAACAUG
PUM1 PUF domain R3-DYA
  binding signal: 1.16 log2 enrichment (interaction score)

## GGCUAGAACUAGUGGAUCCCCCGGCGCCCGGCGGCUCGAGCCCGGGUAAGUGUAUAUAGUCUGCAUGCCGCCGGGCGCCAUGCCUGCAGGUCGACUCUAGAAAACAUG
PUM1 PUF domain R4-PYV
  binding signal: 7.86 log2 enrichment (interaction score)
PUM1 PUF domain R4-EHF
  binding signal: 5.95 log2 enrichment (interaction score)
PUM1 PUF domain R4-PFC
  binding signal: 7.01 log2 enrichment (interaction score)
PUM1 PUF domain R4-NRG
  binding signal: 2.73 log2 enrichment (interaction score)

## GGCUAGAACUAGUGGAUCCCCCGGCGCCCGGCGGCUCGAGCCCGGGUAAGUGUACAUAGUCUGCAUGCCGCCGGGCGCCAUGCCUGCAGGUCGACUCUAGAAAACAUG
PUM1 PUF domain R4-PYV
  binding signal: 6.43 log2 enrichment (interaction score)
PUM1 PUF domain R4-PFC
  binding signal: 5.29 log2 enrichment (interaction score)
PUM1 PUF domain R4-NRG
  binding signal: 0.43 log2 enrichment (interaction score)

## GGCUAGAACUAGUGGAUCCCCCGGCGCCCGGCGGCUCGAGCCCGGGUAAGUGUCAAUAGUCUGCAUGCCGCCGGGCGCCAUGCCUGCAGGUCGACUCUAGAAAACAUG
PUM1 PUF domain R5-KDR
  binding signal: 4.77 log2 enrichment (interaction score)
PUM1 PUF domain R5-KRL
  binding signal: 3.16 log2 enrichment (interaction score)
PUM1 PUF domain R5-RMD
  binding signal: 4.23 log2 enrichment (interaction score)
PUM1 PUF domain R5-KSG
  binding signal: 3.24 log2 enrichment (interaction score)
PUM1 PUF domain R5-RRY
  binding signal: 4.32 log2 enrichment (interaction score)

## GGCUAGAACUAGUGGAUCCCCCGGCGCCCGGCGGCUCGAGCCCGGGUAAGUGUUAAUAGUCUGCAUGCCGCCGGGCGCCAUGCCUGCAGGUCGACUCUAGAAAACAUG
PUM1 PUF domain R5-KDR
  binding signal: 2.77 log2 enrichment (interaction score)
PUM1 PUF domain R5-KRL
  binding signal: 3 log2 enrichment (interaction score)
PUM1 PUF domain R5-KSG
  binding signal: 2.98 log2 enrichment (interaction score)
PUM1 PUF domain R5-RRY
  binding signal: 3.28 log2 enrichment (interaction score)

## GGCUAGAACUAGUGGAUCCCCCGGCGCCCGGCGGCUCGAGCCCGGGUAAGUGUAAAUAGUCUGCAUGCCGCCGGGCGCCAUGCCUGCAGGUCGACUCUAGAAAACAUG
PUM1 PUF domain R8-RFQ
  binding signal: 2.11 log2 enrichment (interaction score)
PUM1 PUF domain R3-DYA
  binding signal: 5.02 log2 enrichment (interaction score)
PUM1 PUF domain R4-PYV
  binding signal: 5.22 log2 enrichment (interaction score)
PUM1 PUF domain R5-KRL
  binding signal: 1.09 log2 enrichment (interaction score)
PUM1 PUF domain R6-DFQ
  binding signal: 8.15 log2 enrichment (interaction score)
PUM1 PUF domain R4-PFC
  binding signal: 7.66 log2 enrichment (interaction score)
PUM1 PUF domain R5-RRY
  binding signal: 1.18 log2 enrichment (interaction score)
PUM1 PUF domain R6-QHR
  binding signal: 6.41 log2 enrichment (interaction score)
PUM1 PUF domain R4-NRG
  binding signal: 3.35 log2 enrichment (interaction score)
PUM1 PUF domain R6-FWK
  binding signal: 2.07 log2 enrichment (interaction score)
PUM1 PUF domain R6-QWR
  binding signal: 2.53 log2 enrichment (interaction score)
PUM1 PUF domain R8-KRS
  binding signal: 1.29 log2 enrichment (interaction score)

## GGCUAGAACUAGUGGAUCCCCCGGCGCCCGGCGGCUCGAGCCCGGGUAAGUGUAAAAAGUCUGCAUGCCGCCGGGCGCCAUGCCUGCAGGUCGACUCUAGAAAACAUG
PUM1 PUF domain R2-PYE
  binding signal: 5.7 log2 enrichment (interaction score)

## GGCUAGAACUAGUGGAUCCCCCGGCGCCCGGCGGCUCGAGCCCGGGUAAGUGAAAAUAGUCUGCAUGCCGCCGGGCGCCAUGCCUGCAGGUCGACUCUAGAAAACAUG
PUM1 PUF domain R6-VYC
  binding signal: 6.26 log2 enrichment (interaction score)

## GGCUAGAACUAGUGGAUCCCCCGGCGCCCGGCGGCUCGAGCCCGGGUAAGUGUGAAUAGUCUGCAUGCCGCCGGGCGCCAUGCCUGCAGGUCGACUCUAGAAAACAUG
PUM1 PUF domain R5-KRL
  binding signal: 0.47 log2 enrichment (interaction score)

## GGCUAGAACUAGUGGAUCCCCCGGCGCCCGGCGGCUCGAGCCCGGGUAAGUGCAAAUAGUCUGCAUGCCGCCGGGCGCCAUGCCUGCAGGUCGACUCUAGAAAACAUG
PUM1 PUF domain R6-QWR
  binding signal: 2.4 log2 enrichment (interaction score)

## GGCUAGAACUAGUGGAUCCCCCGGCGCCCGGCGGCUCGAGCCCGGGUAAGCGUAAAUAGUCUGCAUGCCGCCGGGCGCCAUGCCUGCAGGUCGACUCUAGAAAACAUG
PUM1 PUF domain R8-RFQ
  binding signal: 5.63 log2 enrichment (interaction score)
PUM1 PUF domain R8-KRS
  binding signal: 3.28 log2 enrichment (interaction score)

## GGCUAGAACUAGUGGAUCCCCCGGCGCCCGGCGGCUCGAGCCCGGGUAAGUCUAAAUAGUCUGCAUGCCGCCGGGCGCCAUGCCUGCAGGUCGACUCUAGAAAACAUG
PUM1 PUF domain R7-RRE
  binding signal: 3.75 log2 enrichment (interaction score)
PUM1 PUF domain R7-RWP
  binding signal: 4.98 log2 enrichment (interaction score)
